Test results taken from PubChem BioAssay (NCI).
Compounds without any hit were thinned out: in the full panel of roughly 79,000, 15% have a hit. Active and inactive are the calls of the source. Cut-off read from the data, not from the text of the source: active = growth inhibition above about 70%; inactive = the rest.

Key:
[1] = NCI Yeast Anticancer Drug Screen. Data for the rad52 strain (AID 147);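 note: 0% = growth of vehicle-treated control cultures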; settings: S. cerevisiae rad52 mutant growth inhibition, hits give high values
How it was run: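 Vehicle-treated cultures served as the reference for growth inhibition of compound-exposed yeast bearing a DNA repair mutation.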

[2] = NCI Yeast Anticancer Drug Screen. Data for the wt1 strain (AID 149);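 note: 0% = growth of vehicle-treated wt1 cultures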; settings: S. cerevisiae wt1 strain (SPY 50644) growth inhibition, hits give high values
How it was run: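 Growth inhibition read against vehicle controls after compound exposure of the wt1 yeast strain.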

[3] = NCI Yeast Anticancer Drug Screen. Data for the rad50EPP+ strain (AID 151);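 note: 0% = growth of vehicle-treated control cultures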; settings: S. cerevisiae rad50 mutant strain, hits give high values
How it was run: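 In this screen, rad50EPP+ yeast were exposed to compounds. Growth inhibition was scored against vehicle-treated controls.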

[4] = NCI Yeast Anticancer Drug Screen. Data for the mgt1 strain (AID 153); settings: S. cerevisiae mgt1 mutant growth inhibition, hits give high values
How it was run: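 mgt1 strain exposed; growth vs vehicle control recorded as inhibition.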

[5] = NCI Yeast Anticancer Drug Screen. Data for the rad50 strain (AID 155);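 note: 0% = growth of vehicle-only cultures of the same strain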; settings: S. cerevisiae rad50 strain growth inhibition, hits give high values
How it was run: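 Readout: growth inhibition relative to vehicle-treated cultures. Compound exposure was carried out in a genetically defined yeast strain deficient in DNA damage repair.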

[6] = NCI Yeast Anticancer Drug Screen. Data for the mec2-1 strain (AID 157); settings: S. cerevisiae mec2-1 strain, hits give high values
How it was run: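 Vehicle-treated cultures served as reference for growth inhibition of compound-exposed mec2-1 yeast.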

[7] = NCI Yeast Anticancer Drug Screen. Data for the rad14 strain (AID 159);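 note: 0% = growth of vehicle-treated control cultures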; settings: S. cerevisiae rad14 strain growth inhibition, hits give high values
How it was run: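 Growth inhibition vs vehicle controls; genetically altered yeast strain (DNA damage repair defect) treated with test compounds.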

[8] = NCI Yeast Anticancer Drug Screen. Data for the sgs1 mgt1 strain (AID 161);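 note: 0% = growth of cultures given vehicle only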; settings: S. cerevisiae sgs1 mgt1 strain, hits give high values
How it was run: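 Mutant yeast exposed to compound; growth scored against vehicle-only wells.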

[9] = NCI Yeast Anticancer Drug Screen. Data for the CLN2oe strain (AID 163);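 note: 0% = growth of vehicle-only control cultures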; settings: S. cerevisiae CLN2oe strain, hits give high values
How it was run: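 Inhibition relative to vehicle-treated yeast is reported. Cells: strain with genetic alteration in cell-cycle control, grown with compound.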

[10] = NCI Yeast Anticancer Drug Screen. Data for the cln2 rad14 strain (AID 165);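 note: 0% = growth equal to vehicle treated cultures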; settings: S. cerevisiae cln2 rad14 strain, hits give high values
How it was run: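 Each compound was tested on cln2 rad14 yeast. Inhibition of growth was calculated against vehicle-exposed controls.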

[11] = NCI Yeast Anticancer Drug Screen. Data for the bub3 strain (AID 167); settings: S. cerevisiae bub3 mutant strain, hits give high values
How it was run: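 Readout: yeast growth inhibition, expressed relative to vehicle-only wells. The test organism is a mutant strain from a panel with lesions in DNA repair or checkpoint genes.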

[12] = NCI Yeast Anticancer Drug Screen. Data for the wt2 strain (AID 169);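 note: 0% = growth of vehicle-treated yeast cultures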; settings: S. cerevisiae wt2 strain growth inhibition, hits give high values
How it was run: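 Inhibition of yeast growth was determined after compound treatment, normalised to controls receiving only vehicle.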

[13] = NCI Yeast Anticancer Drug Screen. Data for the mlh1 strain (AID 171);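 note: 0% = growth of vehicle-treated control cultures of the same strain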; settings: S. cerevisiae mlh1 strain growth inhibition, hits give high values
How it was run: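 Vehicle-normalised growth inhibition of a repair- or checkpoint-altered yeast strain following compound treatment.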

[14] = NCI Yeast Anticancer Drug Screen. Data for the mlh1 rad18 strain (AID 175); settings: S. cerevisiae mlh1 rad18 strain growth inhibition, hits give high values
How it was run: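 Vehicle-treated cultures served as the reference for growth inhibition in a yeast strain carrying DNA damage repair alterations exposed to each compound.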

[15] = NCI Yeast Anticancer Drug Screen. Data for the rad18 strain (AID 177); settings: S. cerevisiae rad18 mutant growth inhibition, hits give high values
How it was run: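 Test articles were incubated with altered yeast defective in DNA damage repair. Results are given as inhibition of growth versus vehicle.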

[16] = NCI Yeast Anticancer Drug Screen. Data for the sgs1 strain (AID 173);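 note: 0% = growth of vehicle-only control cultures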; settings: S. cerevisiae sgs1 mutant, hits give high values
How it was run: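 Screen format: yeast with repair or checkpoint alterations, compound exposure, growth read relative to vehicle.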

[17] = at 5.0 µM (retest, dose inferred, filed as 0.5)
[18] = at 50.0 µM (retest, dose inferred, filed as 5.0)

Measured: growth inhibition

c1ccc(-c2cc(C3CO3)c3ccccc3n2)cc1 (stereo unspecified)
inactive: [1]; at 1.2 µM -1% | [1]; at 3.7 µM 5% | [1]; at 11.0 µM 19% | [2]; at 1.2 µM -1% | [2]; at 3.7 µM -3% | [2]; at 11.0 µM -5% | [2]; at 33.0 µM 2% | [3]; at 1.2 µM 2% | [3]; at 3.7 µM 6% | [3]; at 11.0 µM 24% | [3]; at 33.0 µM 46% | [3]; at 100.0 µM 68% | [4]; at 1.2 µM -2% | [4]; at 3.7 µM -4% | [4]; at 11.0 µM 1% | [4]; at 33.0 µM 69% | [5]; at 1.2 µM -4% | [5]; at 3.7 µM 1% | [5]; [17] -14% | [5]; at 11.0 µM -4% | [5]; at 33.0 µM 36% | [5]; [18] 15% | [6]; at 1.2 µM -3% | [6]; at 3.7 µM -1% | [6]; [17] -28% | [6]; at 11.0 µM -4% | [6]; at 33.0 µM 7% | [6]; [18] 35% | [7]; at 1.2 µM -4% | [7]; at 3.7 µM -4% | [7]; at 11.0 µM 1% | [7]; at 33.0 µM 25% | [8]; [17] -1% | [9]; at 1.2 µM -7% | [9]; at 3.7 µM -11% | [9]; at 11.0 µM -11% | [9]; at 33.0 µM 4% | [10]; [17] -29% | [10]; [18] 28% | [10]; at 50.0 µM 66.5% | [11]; at 1.2 µM 2% | [11]; at 3.7 µM -1% | [11]; [17] 8% | [11]; at 11.0 µM 10% | [11]; at 33.0 µM 41% | [11]; [18] 31% | [12]; at 1.2 µM -1% | [12]; at 3.7 µM 1% | [12]; at 11.0 µM 12% | [13]; at 1.2 µM -1% | [13]; at 3.7 µM -1% | [13]; at 11.0 µM 6% | [14]; [17] -17% | [14]; [18] 69% | [15]; at 1.2 µM 2% | [15]; at 3.7 µM 11% | [15]; at 11.0 µM 53%
active: [1]; at 33.0 µM 70% | [1]; at 100.0 µM 98% | [2]; at 100.0 µM 96% | [4]; at 100.0 µM 99% | [5]; at 50.0 µM 90.7% | [5]; at 100.0 µM 98% | [6]; at 50.0 µM 74.5% | [6]; at 100.0 µM 98% | [7]; at 100.0 µM 97% | [8]; [18] 80% | [8]; at 50.0 µM 95.5% | [9]; at 100.0 µM 97% | [11]; at 50.0 µM 93.2% | [11]; at 100.0 µM 99% | [12]; at 33.0 µM 77% | [12]; at 100.0 µM 99% | [13]; at 33.0 µM 73% | [13]; at 100.0 µM 99% | [14]; at 50.0 µM 95.8% | [15]; at 33.0 µM 89% | [15]; at 100.0 µM 97%

O/N=c1/ccn(O)c2ccccc12
inactive: [1]; at 1.2 µM 49% | [2]; at 1.2 µM 0% | [2]; at 3.7 µM 8% | [2]; at 11.0 µM 20% | [2]; at 33.0 µM 43% | [2]; at 100.0 µM 61% | [4]; at 1.2 µM -1% | [4]; at 3.7 µM 7% | [4]; at 11.0 µM 23% | [4]; at 33.0 µM 51% | [6]; at 1.2 µM 51% | [9]; at 1.2 µM -8% | [9]; at 3.7 µM -5% | [9]; at 11.0 µM 8% | [9]; at 33.0 µM 37% | [9]; at 100.0 µM 58% | [11]; at 1.2 µM -5% | [11]; at 3.7 µM 5% | [11]; [17] 11% | [11]; at 11.0 µM 24% | [11]; at 33.0 µM 54% | [12]; at 1.2 µM -1% | [12]; at 3.7 µM 14% | [12]; at 11.0 µM 20% | [12]; at 33.0 µM 39% | [12]; at 100.0 µM 58% | [13]; at 1.2 µM 2% | [13]; at 3.7 µM 15% | [13]; at 11.0 µM 30% | [13]; at 33.0 µM 53%
active: [1]; at 3.7 µM 91% | [1]; at 11.0 µM 95% | [1]; at 33.0 µM 96% | [1]; at 100.0 µM 95% | [3]; at 1.2 µM 87% | [3]; at 3.7 µM 96% | [3]; at 11.0 µM 97% | [3]; at 33.0 µM 97% | [3]; at 100.0 µM 97% | [4]; at 100.0 µM 84% | [5]; at 1.2 µM 74% | [5]; at 3.7 µM 96% | [5]; [17] 89% | [5]; at 11.0 µM 95% | [5]; at 33.0 µM 96% | [5]; [18] 95% | [5]; at 50.0 µM 96.3% | [5]; at 100.0 µM 96% | [6]; at 3.7 µM 97% | [6]; [17] 94% | [6]; at 11.0 µM 98% | [6]; at 33.0 µM 98% | [6]; [18] 98% | [6]; at 50.0 µM 97.5% | [6]; at 100.0 µM 98% | [7]; at 1.2 µM 96% | [7]; at 3.7 µM 99% | [7]; at 11.0 µM 99% | [7]; at 33.0 µM 99% | [7]; at 100.0 µM 99% | [8]; [17] 87% | [8]; [18] 95% | [8]; at 50.0 µM 97% | [10]; [17] 98% | [10]; [18] 99% | [10]; at 50.0 µM 98.8% | [11]; [18] 72% | [11]; at 50.0 µM 83.2% | [11]; at 100.0 µM 79% | [13]; at 100.0 µM 83% | [16]; at 1.2 µM 85% | [16]; at 3.7 µM 94% | [16]; at 11.0 µM 96% | [16]; at 33.0 µM 96% | [16]; at 100.0 µM 96% | [14]; [17] 82% | [14]; [18] 97% | [14]; at 50.0 µM 97.5% | [15]; at 1.2 µM 96% | [15]; at 3.7 µM 98% | [15]; at 11.0 µM 97% | [15]; at 33.0 µM 97% | [15]; at 100.0 µM 97%
